Compounds with a hit are over-represented: about 4.1% of the library has one in this group of screens.
IDE act: activators of human insulin-degrading enzyme in cells | P14735 | hit rate 0.073% among 340,000 | AID 493087 | activation, % at 5.96 µM | HEK cells, FAbeta-B cleavage, fluorescence polarization; 0% vehicle, 100% cell-free pure enzyme wells;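 active means activation above the mean of all tested compounds plus 3 SD, set per screening campaign, cut at about 17% in these data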
CaV13 FRET inh: Primary screen for inhibitors of IQ motif and Ca2+-dependent inactivation inhibitor domain binding in CACNA1D, Förster resonance energy transfer in living cells, … | HEK cells, CFP/YFP FRET ICDI-IQ, plate reader, 10 min; percent FRET-ratio fall versus neutral wells | hit rate 0.098% among 340,000 | inhibition, % at 12.3 µM;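 active means mean replicate inhibition of at least 30% and at least 1% of replicates passing that level; inconclusive means only one of the two criteria is met; inactive means neither criterion is met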
PfM18AAP inh-1: PfM18AAP enzyme inhibition; recombinant PfM18AAP, H-Glu-NHMec fluorogenic cleavage; inhibition, % at 7.35 µM; hit rate 1.2% among 290,000;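 active means inhibition above the campaign mean inhibition over all tested compounds plus 3 SD, cut at about 28% in these data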
IDE cell inh: inhibitors of human insulin-degrading enzyme in cells; hit rate 0.41% among 320,000; inhibition, % at 5.59 µM; HEK cells, FAbetaB cleavage, fluorescence polarization; AID 434962;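 active means percent inhibition above the average of all tested compounds plus 3 SD, set per screening campaign, cut at about 16% in these data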;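 further: IDE supplied by intact live HEK cells; FP after avidin binding of uncleaved biotin substrate so inhibition keeps polarization high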
ALR H2O2 inh: human ALR oxidase inhibition via reduced H2O2; hit rate 3.8% among 290,000; inhibition, % (no concentration beside the values); purified ALR, DTT oxidation, H2O2 HRP-luminol luminescence;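 active means mean replicate inhibition above about 79%, with every replicate also reaching it, limit read from the data; inconclusive means only one of the two criteria met; inactive means mean below limit and not every replicate reaching it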
Target sequence (P55789 whole entry, looked up): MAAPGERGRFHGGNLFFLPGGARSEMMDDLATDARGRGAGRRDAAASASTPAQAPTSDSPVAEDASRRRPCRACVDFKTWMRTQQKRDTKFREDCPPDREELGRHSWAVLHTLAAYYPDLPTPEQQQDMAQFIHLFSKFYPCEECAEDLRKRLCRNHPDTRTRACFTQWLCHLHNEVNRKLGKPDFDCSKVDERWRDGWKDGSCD
PolyA inh: yeast polyadenylation inhibition | S. cerevisiae SKY197-pL101 polyadenylation reporter, beta-gal luminescence; efflux-impaired pdr1/pdr3 knockout yeast; score 100 = 6 SD above DMSO | activity score, % at 12 µM | hit rate 0.02% among 300,000 | AID 1875;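 active means lowest replicate activity score at least 50, where 100 means six control SD above control mean; inconclusive means lowest score under 50 but half or more replicates reach 50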;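 further: yeast exposed to compound for 9 h at 30 °C; higher score means more reporter readthrough which indicates perturbed polyadenylation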
PfM18AAP inh-2: PfM18AAP inhibition, confirmation. shares compounds with PfM18AAP inh-1. recombinant PfM18AAP, H-Glu-NHMec fluorogenic cleavage. inhibition, % at 7.35 µM. hit rate 28% among 2,400;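 active means mean inhibition over replicate wells above the hit cutoff set for the earlier primary screen, cut at about 29% in these data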
CTSL1 counter: Cathepsin L (human) inhibition, confirmation | shares compounds with PfM18AAP inh-1 | purified cathepsin L1, Z-Leu-Arg-MCA fluorescence | inhibition, % at 5.96 µM | 2,400 tested, under 10 active;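 active means average inhibition across replicates above the hit cutoff set in the earlier primary screen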
Target sequence (P07711 whole entry, looked up): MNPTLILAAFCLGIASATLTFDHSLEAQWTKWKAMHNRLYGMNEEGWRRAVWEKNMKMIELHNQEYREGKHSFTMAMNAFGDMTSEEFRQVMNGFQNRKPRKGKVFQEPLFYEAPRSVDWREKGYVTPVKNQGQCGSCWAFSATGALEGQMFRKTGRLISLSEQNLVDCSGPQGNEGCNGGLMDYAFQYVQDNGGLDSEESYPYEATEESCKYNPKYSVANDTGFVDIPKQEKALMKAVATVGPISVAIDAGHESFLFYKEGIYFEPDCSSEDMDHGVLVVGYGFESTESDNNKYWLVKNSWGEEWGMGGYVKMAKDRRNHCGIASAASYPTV
Each line names hits and unclear results; the compound was inactive in the other large screens (follow-up assays come after a bar, where shown).

O=C(CSc1nc2cc(Cl)ccc2c(=O)n1Cc1ccco1)Nc1ccc(S(=O)(=O)N2CCOCC2)cc1	none
COCC(C)n1c(SCC(=O)Nc2cccnc2Cl)nc2ccccc2c1=O (stereo not drawn)	none (no result: IDE act, PfM18AAP inh-1, IDE cell inh, ALR H2O2 inh, PolyA inh)
CCc1ccc(NC(=O)CN2CCCN(S(=O)(=O)c3ccc(F)cc3)CC2)cc1	none
CCCn1c(C)cc(C(=O)COC(=O)CN=C2NS(=O)(=O)c3ccccc32)c1C	none
Cc1cc(=O)[nH]c(SCC(=O)Nc2ccccc2C#N)c1C#N	PfM18AAP inh-1 38 | PfM18AAP inh-2 inactive | CTSL1 counter inactive
CNc1ccc(Br)cc1C(O)c1ccccc1 (stereo not drawn)	none
NNC(=O)CNS(=O)(=O)c1ccc([N+](=O)[O-])cc1	PfM18AAP inh-1 35 | PfM18AAP inh-2 inactive | CTSL1 counter inactive
CC(/C=N/NC(=O)c1ccccn1)=C\c1ccco1	none (no result: IDE act, IDE cell inh, ALR H2O2 inh)
O=C(NCCC1=CCCCC1)c1c(O)nc2sccn2c1=O	none (no result: PfM18AAP inh-1, ALR H2O2 inh)
O=C1/C(=C/c2ccc(O)c(O)c2)SC(=S)N1Nc1ccccc1	PfM18AAP inh-1 58.1 (no result: CaV13 FRET inh, IDE cell inh, ALR H2O2 inh) | PfM18AAP inh-2 30.9 | CTSL1 counter inactive
Cc1ccc2nc3c(c(Nc4ccc(O)cc4)c2c1)CCC3	PfM18AAP inh-1 33.1, ALR H2O2 inh inconclusive | PfM18AAP inh-2 inactive | CTSL1 counter inactive
CCN1CCN(C(=S)c2ccc(OCC(=O)NCc3ccccc3)cc2)CC1	PfM18AAP inh-1 39 | PfM18AAP inh-2 inactive | CTSL1 counter inactive
COCc1nnc(NC(=O)COc2ccc3c(c2)OCO3)s1	none
CC(C)(C)n1nnnc1C(c1cccnc1)N1CCN(c2ccccc2)CC1 (stereo not drawn)	none
COc1cc(C(=S)N2CCCCC2)ccc1O	PfM18AAP inh-1 36, ALR H2O2 inh 82 (no result: CaV13 FRET inh, PolyA inh) | PfM18AAP inh-2 inactive | CTSL1 counter inactive
COc1ccccc1NC(=O)CSc1nc(N)c(-c2ccccc2)c(=O)[nH]1	none (no result: PolyA inh)
N/C(CS(=O)(=O)c1ccc(F)cc1)=N\O	none
N#CCN1CCN(CC(=O)c2ccc(Br)cc2)CC1	none
O=C1ON=C(c2ccccc2)/C1=C/c1ccc(O)c(O)c1	PfM18AAP inh-1 60 (no result: ALR H2O2 inh) | PfM18AAP inh-2 37 | CTSL1 counter inactive
CCc1nc2ccccc2c(C(=O)OCC(=O)N(CC(C)C)c2c(N)n(Cc3ccccc3)c(=O)[nH]c2=O)c1C	none (no result: PfM18AAP inh-1, IDE cell inh, ALR H2O2 inh, PolyA inh)
O=C(CNC(=O)c1ccco1)OCC(=O)c1ccc([N+](=O)[O-])cc1	PfM18AAP inh-1 39.5, ALR H2O2 inh 99.5 | PfM18AAP inh-2 inactive | CTSL1 counter inactive
Cc1nc(SCc2ccc(O)c([N+](=O)[O-])c2)c([N+](=O)[O-])[nH]1	PfM18AAP inh-1 47 | PfM18AAP inh-2 inactive | CTSL1 counter inactive
Cc1cc(NC(=O)CCC(=O)N(CC(=O)NC2CCCC2)c2ccc(C(C)C)cc2)no1	none
Cc1ccc(-c2csc(N/N=C/c3ccco3)n2)c(C)c1	PfM18AAP inh-1 33 | PfM18AAP inh-2 inactive | CTSL1 counter inactive
CC(=O)NNC(=S)NC(=O)c1cccc([N+](=O)[O-])c1	PfM18AAP inh-1 47 | PfM18AAP inh-2 inactive | CTSL1 counter inactive
O=C(C(=O)N1CCC(CNS(=O)(=O)c2ccccc2)CC1)c1cc2ccccc2o1	none (no result: IDE act, PfM18AAP inh-1, IDE cell inh, ALR H2O2 inh, PolyA inh)
CN(C)c1cccc(NC(=O)Cc2ccc(F)cc2)c1	PfM18AAP inh-1 39.2 | PfM18AAP inh-2 inactive | CTSL1 counter inactive
O=[N+]([O-])c1cccc(C2CC(c3ccccc3)=NN2c2ccccc2)c1 (stereo not drawn)	none
CCOC(=O)c1[nH]c(C)c(C(=O)N2CCN(c3ccc(OC)cc3)CC2)c1C	none
CCCCOc1ccc(CN2CCCCC2)cc1	none
CCC(=O)OC1(C(C)=O)CCC2C3CCC4=CC(=O)CCC4(C)C3CCC21C (stereo not drawn)	none (no result: PfM18AAP inh-1, IDE cell inh, ALR H2O2 inh, PolyA inh)
CCOc1ccc(S(=O)(=O)NC2CCCCCC2)cc1	none (no result: ALR H2O2 inh)
O=C(CCC(=O)N1CCN(c2ccc(O)cc2)CC1)c1cccs1	PfM18AAP inh-1 53, ALR H2O2 inh 99 | PfM18AAP inh-2 inactive | CTSL1 counter inactive
S=c1[nH]nc(-c2ccco2)n1/N=C/c1ccccc1Cl	none
